# BLM inh-1 = blocks DNA unwinding by human BLM helicase; Potency, µM (series often up to 56.1 µM), hits mostly inhibitors; 0.2% of 350,000 active; recombinant BLM DNA unwinding, fluorescence dequenching; AID 2528; P54132; note: nearly all actives have a fitted effect of over 35% in size
# Target sequence (P54132 whole entry, looked up): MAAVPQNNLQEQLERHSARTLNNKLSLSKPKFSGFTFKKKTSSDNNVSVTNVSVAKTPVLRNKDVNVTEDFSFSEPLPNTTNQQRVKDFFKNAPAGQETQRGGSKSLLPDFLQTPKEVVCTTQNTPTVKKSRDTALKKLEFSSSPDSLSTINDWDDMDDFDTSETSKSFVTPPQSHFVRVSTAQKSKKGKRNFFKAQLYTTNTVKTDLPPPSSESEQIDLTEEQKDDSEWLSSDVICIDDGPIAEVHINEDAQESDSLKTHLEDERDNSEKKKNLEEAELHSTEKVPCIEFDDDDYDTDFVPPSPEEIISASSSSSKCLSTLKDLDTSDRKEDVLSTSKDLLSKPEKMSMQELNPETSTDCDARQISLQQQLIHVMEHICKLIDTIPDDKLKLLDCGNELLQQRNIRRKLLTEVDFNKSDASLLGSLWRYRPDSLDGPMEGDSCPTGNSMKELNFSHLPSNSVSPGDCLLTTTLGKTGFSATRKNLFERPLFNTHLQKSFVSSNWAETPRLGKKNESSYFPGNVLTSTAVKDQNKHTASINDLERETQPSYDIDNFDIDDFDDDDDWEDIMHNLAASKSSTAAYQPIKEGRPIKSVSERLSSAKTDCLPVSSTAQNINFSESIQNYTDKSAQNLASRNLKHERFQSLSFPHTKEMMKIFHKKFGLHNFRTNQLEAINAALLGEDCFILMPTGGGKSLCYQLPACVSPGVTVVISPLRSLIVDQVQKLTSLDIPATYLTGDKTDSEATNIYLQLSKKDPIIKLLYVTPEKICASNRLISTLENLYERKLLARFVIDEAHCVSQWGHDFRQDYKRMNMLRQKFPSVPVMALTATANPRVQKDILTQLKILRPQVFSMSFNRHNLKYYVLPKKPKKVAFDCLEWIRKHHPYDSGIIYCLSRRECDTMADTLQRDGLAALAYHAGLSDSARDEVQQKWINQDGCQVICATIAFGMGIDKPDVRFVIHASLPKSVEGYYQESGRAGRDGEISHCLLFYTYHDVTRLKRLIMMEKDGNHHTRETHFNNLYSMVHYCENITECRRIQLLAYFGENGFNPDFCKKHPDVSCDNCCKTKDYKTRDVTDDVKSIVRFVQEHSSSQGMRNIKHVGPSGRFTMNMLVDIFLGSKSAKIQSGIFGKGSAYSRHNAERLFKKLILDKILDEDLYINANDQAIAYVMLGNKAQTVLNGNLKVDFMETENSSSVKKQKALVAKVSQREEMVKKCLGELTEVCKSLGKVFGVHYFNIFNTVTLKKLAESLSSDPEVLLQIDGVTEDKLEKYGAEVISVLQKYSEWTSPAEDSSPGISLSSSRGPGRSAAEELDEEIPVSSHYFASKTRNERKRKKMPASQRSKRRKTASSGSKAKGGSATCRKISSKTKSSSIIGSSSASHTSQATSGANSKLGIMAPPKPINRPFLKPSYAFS
# GCN5L2 inh-1 = inhibitors of human GCN5L2 histone acetyltransferase; Potency, µM (doses to about 58.9 µM), hits mostly inhibitors; 0.21% of 390,000 active; GCN5L2 HAT assay, ThioGlo1 CoA-SH fluorescence; AID 504327; Q92830
#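 Titration-based screen in which CoA formation is detected via maleimide probe ThioGlo1 (50uM) turning fluorescent on thiol reaction; substrates H3(1-25) 75uM and acetyl-CoA 70uM, GCN5L2 20nM, 20 min incubation at room temperature.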
# APE1 inh-1 = APE1 (human) endonuclease inhibition; P27695; recombinant APE1, TAMRA/BHQ-2 abasic DNA cleavage fluorescence; Potency, µM (titrated, usually from 65.8 µM), usual class: inhibitors; 0.35% of 350,000 active; AID 2517; note: nearly all actives have a fitted effect of over 55% in size
#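 Kinetic fluorescence read (525 ex/598 em nm, three reads 60 s apart) of AP-site incision; signal = third minus first read. Enzyme 0.75 nM, dual-labelled THF duplex 50 nM, compound preincubation 15 min RT.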
# L3MBTL1 inh-1 = L3MBTL1 (human) inhibition | 0.66% of 230,000 active | AlphaScreen L3MBTL1–H3K9me1 peptide binding | Q9Y468 | Potency, µM (highest dose often 57.1 µM), actives largely listed as inhibitors; note: nearly all actives have a fitted effect of over 60% in size
#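 Displacement of a biotinylated histone H3(1-15) peptide monomethylated at Lys9 (75 nM) from L3MBTL1 (50 nM) was measured by AlphaScreen after a 30 min room-temperature compound incubation; cefsulodin titration served as intraplate control.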
# JMJD2E inh = inhibitors of human JMJD2E histone demethylase. B2RXH2. JMJD2E catalytic domain, FDH-coupled NADH fluorescence (FDH is formaldehyde dehydrogenase). Potency, µM (titrated, usually from 57.1 µM), usual class: inhibitors. 1.6% of 230,000 active; active = well fitted inhibition curve with a large enough effect, not every such curve was filed as active; inconclusive = small, poorly fitted or top-dose-only effect, or another doubt; inactive = no such curve, though single readings can be large or run the other way; note: nearly all actives have a fitted effect of over 50% in size
# RECQ1 inh-1 = inhibitors of human RECQ1 DNA helicase. P46063. RECQ1 DNA unwinding, red fluorescence kinetic read. Potency, µM (doses to about 57.3 µM), usual class: inhibitors. 0.54% of 240,000 active. AID 2549; note: nearly all actives have a fitted effect of over 30% in size
#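 RECQ1T1 50 nM; forked duplex (20 bp + 30-nt ss tails) 200 nM, ATP 2 mM final; pH 8.0, 2 mM MgCl2, 2.5 ug/ml poly(dI-dC); 15 min compound preincubation; discontinuous kinetic read over 2 h at RT.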
# DNA dye displace = DNA dye displacement counter-screen activity. shares compounds with APE1 inh-1. DNA fluorescent dye displacement counterscreen, fluorescence. Potency, µM (titrated, usually from 28.5 µM), most hits filed as inhibitors. 7% of 480 active. AID 2564;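 note: loss of thiazole orange fluorescence as the dye is displaced from duplex DNA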
# Endo IV inh = Endo IV (E. coli) inhibition counter-screen. shares compounds with APE1 inh-1. E. coli Endo IV, fluorogenic AP-site DNA cleavage. Potency, µM (highest dose often 27.1 µM), most hits filed as inhibitors. 4% of 560 active. AID 2565
# APE1 inh-2 = APE1 (human) endonuclease inhibition, confirmation. shares compounds with APE1 inh-1. purified APE1, fluorogenic abasic-site DNA cleavage. Potency, µM (series often up to 57.1 µM), actives largely listed as inhibitors. 44% of 750 active; note: nearly all actives have a fitted effect of over 30% in size
# APE1 FP = displaces DNA from human APE1 in FP assay; shares compounds with APE1 inh-1; APE1 binding to TAMRA-labelled double-stranded DNA, fluorescence polarization displacement; Potency, µM (top dose mostly 28.5 µM), actives largely listed as inhibitors; 7% of 480 active; AID 2573
# BLM inh-2 = BLM (human) helicase inhibition, confirmation; shares compounds with BLM inh-1; BLM DNA unwinding, fluorescence quenching, biochemical; Potency, µM, usual class: inhibitors; 40% of 220 active;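 note: strand separation dequenches TAMRA so unwinding raises red fluorescence; series mostly up to about 69 µM; nearly all actives have a fitted effect of over 45% in size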
# RECQ1 inh conf = confirmation of human RECQ1 helicase inhibitors | 28% of 610 active | RECQ1 helicase DNA unwinding, fluorescence | Potency, µM (highest dose often 229 µM), hits mostly inhibitors | shares compounds with RECQ1 inh-1 | AID 2708; note: nearly all actives have a fitted effect of over 45% in size
# RECQ1 inh-2 = blocks human RECQ1 DNA unwinding; shares compounds with RECQ1 inh-1; 15% of 1,100 active; Potency, µM (highest dose often 119 µM), usual class: inhibitors; recombinant RECQ1 DNA unwinding, red fluorescence; note: nearly all actives have a fitted effect of over 50% in size
# L3MBTL1 inh-2 = validation of human L3MBTL1 methyl-lysine binding inhibitors. AID 540279. Potency, µM, actives largely listed as inhibitors. L3MBTL1 methyl-lysine binding inhibition, biochemical qHTS. 91% of 500 active. shares compounds with L3MBTL1 inh-1; note: nearly all actives have a fitted effect of over 70% in size
# AlphaScreen ctr2 = counter-screen for L3MBTL1 inhibitors: AlphaScreen signal interference | AID 602224 | 500 tested, under 10 active | shares compounds with L3MBTL1 inh-1 | Potency, µM (titrated, usually from 57.1 µM), most hits filed as inhibitors | AlphaScreen counterscreen, signal inhibition
# GCN5L2 inh-2 = human KAT2A HAT inhibition, hit confirmation; AID 588347; Potency, µM, usual class: inhibitors; 70% of 140 active; GCN5L2 HAT, ThioGlo1 CoA fluorescence, 20 min; shares compounds with GCN5L2 inh-1
# A number is an active result; i = inactive; ? = inconclusive; nt = no result given; ! = not active in a repeat; [ ] = another dose, or the depositor's remark. Only a selection was taken, and hits are over-represented in it overall. Unless noted, calls come from the whole dose curve; as a rule, active = well fitted curve in the direction sought with a large enough effect; inconclusive = small, poorly fitted or top-dose-only effect, or another doubt; inactive = no such curve, though single readings can be large; an effect the other way counts as inactive or inconclusive.
SMILES,BLM inh-1,GCN5L2 inh-1,APE1 inh-1,L3MBTL1 inh-1,JMJD2E inh,RECQ1 inh-1,DNA dye displace,Endo IV inh,APE1 inh-2,APE1 FP,L3MBTL1 inh-2,AlphaScreen ctr2,others
O=c1/c(=C/c2ccccn2)sc2nc3ccccc3n12,i,i,i,i,i,i,nt,nt,nt,nt,nt,nt,
O=C(O)c1cccc(-n2cccc2/C=C2/NC(=O)N(Cc3ccccc3F)C2=O)c1,i,i,13µM,32µM,i,?,nt,nt,?,nt,6,i,
COC(=O)c1cc(OC)c(OC)cc1NC(=O)c1ccc2c(c1)CCN2S(C)(=O)=O,i,i,nt,nt,nt,nt,nt,nt,nt,nt,nt,nt,
CC(=O)Oc1cc2cccc(OC(C)=O)c(=O)c2c(OC(C)=O)c1OC(C)=O,?,i,0.45µM,0.35µM,11µM,3.2µM,i,i,6.3µM,i,1.5,i,
CCCc1c(O)nc(SC2CC(=O)N(c3cc(OC)ccc3OC)C2=O)[nH]c1=O (centres undefined),i,i,i,i,i,i,nt,nt,nt,nt,nt,nt,
Cc1nc2ccc3nc(NC(=O)C4COc5ccccc5O4)sc3c2s1 (centres undefined),i,i,i,i,?,i,nt,nt,nt,nt,nt,nt,BLM inh-2=i
Cc1c(C(=O)OCc2ccccc2)[nH]c2c1C(=O)CC(c1ccco1)C2 (centres undefined),i,i,25µM,25µM,i,32µM,i,i,14µM,i,15,i,RECQ1 inh-2=?
N=C(N)c1ccc(O)cc1,i,i,i,i,i,i,nt,nt,nt,nt,nt,nt,
CS(=O)(=O)N1CCC(Oc2cccc(C(=O)NCCCOc3cccnc3)c2)CC1,i,i,i,nt,nt,nt,nt,nt,nt,nt,nt,nt,
CCC(=O)c1c[nH]c(C(=O)NCCCn2ccnc2)c1,i,i,i,i,i,i,nt,nt,nt,nt,nt,nt,
Cc1ccc(NC(=O)CN2C(=O)N/C(=C/c3cccn3-c3ccc(C(=O)O)cc3)C2=O)cc1,?,?,1.1µM,2.2µM,?,7.9µM,nt,nt,1.3µM,nt,0.47,?,RECQ1 inh conf=20µM
CCCCOc1ccc(C(=O)NCCS(=O)(=O)N2CCN(c3ccccc3OC)CC2)cc1,i,i,nt,nt,nt,nt,nt,nt,nt,nt,nt,nt,
O=C(O)c1cccc(-c2ccc(/C=c3/sc4nc5ccccc5n4c3=O)o2)c1,i,i,10µM,3.5µM,i,?,6.3µM,i,5µM,7.9µM,2.7,i,
N#CCCCS(=O)(=O)c1nnnn1C1CCCCC1,i,nt,i,nt,i,i,nt,nt,nt,nt,nt,nt,
COc1ccc(-n2c(=O)c3sc4ccccc4c3n(CC(=O)N3CCCC3)c2=O)cc1,i,i,nt,nt,nt,nt,nt,nt,nt,nt,nt,nt,
O=C(COC(=O)c1cc2c(s1)CCC2)Nc1ccc(F)cc1,16µM,?,16µM,14µM,?,22µM,?,i,10µM,?,5.3,?,BLM inh-2=?;RECQ1 inh-2=?
COc1ccc(Sc2ccccc2CN(C)C)cc1OC,i,i,i,i,i,i,nt,nt,nt,nt,nt,nt,
COc1ccccc1/C=c1\sc2nc(-c3ccco3)nn2c1=O,i,?,?,13µM,i,?,i,i,5µM,?,12,i,RECQ1 inh-2=?
COCCOC(=O)c1[nH]c2c(c1C)C(=O)CC(c1ccco1)C2 (centres undefined),?,i,18µM,32µM,i,35µM,i,i,7.9µM,i,15,i,RECQ1 inh-2=?
Cc1ccc(NC(=O)C2CCCN2S(=O)(=O)c2cccc3nsnc23)cc1Cl (centres undefined),i,i,nt,nt,nt,nt,nt,nt,nt,nt,nt,nt,
CN(c1ccc(F)cc1)S(=O)(=O)c1ccc(Cl)c(C(=O)Nc2ccncc2)c1,nt,i,i,i,nt,nt,nt,nt,nt,nt,nt,nt,
CSc1nnc(-c2ccco2)c(-c2ccco2)n1,?,?,?,nt,?,?,nt,nt,nt,nt,nt,nt,RECQ1 inh-2=i
Nc1ccc(Nc2ccccc2)c(S(=O)(=O)O)c1,i,i,14µM,16µM,?,?,?,i,?,?,2.7,?,RECQ1 inh-2=?
O=C(CN1C(=O)NC2(CCCCCCC2)C1=O)NCc1ccccc1,nt,i,i,i,nt,nt,nt,nt,nt,nt,nt,nt,
CC(=O)OCC1=C(C(=O)O)N2C(=O)[C@@H](NC(=O)CSc3ccncc3)[C@H]2SC1,nt,i,25µM!,16µM,?,i,nt,16µM,7.9µM,nt,3,i,
CC(=O)Nc1ccc2c(COC(=O)CC3Sc4ccccc4NC3=O)cc(=O)oc2c1 (centres undefined),i,i,?,25µM,?,?,nt,nt,35µM,nt,8.4,i,RECQ1 inh-2=?
O=C(O)c1ccc(-c2ccc(/C=C3\NC(=O)N(Cc4ccc(Cl)cc4)C3=O)o2)cc1Cl,i,i,?,5.6µM,?,?,nt,nt,16µM,nt,0.75,i,
O=C(Nc1ccc2nc(-c3ccco3)c(-c3ccco3)nc2c1)NC1CC1,6.3µM,8.9µM,7.1µM,4µM,?,10µM,?,i,7.9µM,?,2.4,i,GCN5L2 inh-2=20

# Compound activity from PubChem.
